Results on ten compounds are retold here after PubChem BioAssay AID1259372 (The Scripps Research Institute Molecular Screening Center, 2018).

The campaign covered roughly 4,700 compounds. About 760 (16%) were called active.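 How the source made its calls: active means inhibition above a cutoff derived from the DMSO control wells (cut at about 28% in these data); inactive means the rest.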 These entries were drawn from the full list.

This assay deals with Microphthalmia-associated transcription factor (Homo sapiens) (UniProt O75030). The assay is described as follows: blockers of human MITF dimerization – biochemical, AlphaScreen, triplicate, confirmation (AID 1259372). To be noted: AlphaScreen MITF homodimerization, biotin/His-MITF beads; at 2.6 µM; hits give high values. A general note: Alpha assays give light when donor and acceptor beads are brought close together.
Chain of Microphthalmia-associated transcription factor (Homo sapiens) (O75030 whole entry, looked up): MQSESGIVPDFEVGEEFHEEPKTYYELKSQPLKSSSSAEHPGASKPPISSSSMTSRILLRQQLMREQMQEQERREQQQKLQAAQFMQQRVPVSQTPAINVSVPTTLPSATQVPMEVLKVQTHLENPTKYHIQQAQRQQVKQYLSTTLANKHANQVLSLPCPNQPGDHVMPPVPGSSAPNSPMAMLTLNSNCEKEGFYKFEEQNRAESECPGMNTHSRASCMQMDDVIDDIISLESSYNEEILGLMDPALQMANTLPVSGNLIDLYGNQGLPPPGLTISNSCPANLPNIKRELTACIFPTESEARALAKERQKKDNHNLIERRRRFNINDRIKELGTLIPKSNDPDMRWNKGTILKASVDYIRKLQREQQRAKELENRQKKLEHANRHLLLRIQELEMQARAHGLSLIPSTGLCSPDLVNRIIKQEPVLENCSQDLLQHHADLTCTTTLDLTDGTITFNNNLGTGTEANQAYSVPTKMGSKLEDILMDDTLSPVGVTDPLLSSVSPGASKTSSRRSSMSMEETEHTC
On to `CCOC(=O)C1C2NC(=S)N(CC)C1(C)Oc1ccc(Cl)cc12` (stereo not given), for which the inhibition (commonly the change of the read-out against control, counted positive when it falls) is 33.4% (active). As for `CCC(C)N1CCN(Cc2ccc(SC)cc2)CC1` (stereo not given), the figure is 3.6% (inactive); as for `COc1ccc(CN2CCN(Cc3ccccc3)CC2)cc1C`, -1.48% (inactive); as for `Fc1ccccc1CN1CCN(Cc2ccccc2F)CC1`, 4.39% (inactive). Turning to `CCOC(=O)C1C2NC(=S)N(c3ccc(F)cc3)C1(C)Oc1c(OCC)cccc12` (stereo not given), the inhibition was 24.2% (inactive). The value for `CSc1ccccc1NC(=O)CN(C)CC(=O)Nc1ccc(C#N)c(Cl)c1` was 4.26% (inactive); that for `COc1cc(NC(=O)CCc2nc(C3=CCN(C)CC3)no2)cc(OC)c1OC` was 66.9% (active). As for `CCC(C)N1CCN(Cc2cccc(OC)c2)CC1` (stereo not given), the figure is 13.4% (inactive).

As to `CN1CCC(N(C)c2ncnc3scc(-c4ccc(Cl)cc4)c23)CC1`, the inhibition is -5.93% (inactive).

Regarding `CCC(CC)N1CCN(Cc2ccc(F)cc2)CC1`, the inhibition was 3.06% (inactive).
